# Hit rate of the full screen: of about 66,000 compounds, about 960 (1.5%) showed an effect of 50% or more. The list comes from a sample in which strong results are over-represented; it also holds similar structures and randomly drawn compounds.
# Test system: Trypanosoma brucei
# Assay: Trypanosoma brucei 72 hour study
# Assay type: functional, organism-based
# Parameters: scale not given: in the data most compounds retested in dose-response had high values
compound,measurement,setting,value
O=C(NCC1CC1)C1CCC2(CCN(C(=O)c3cccnc3)CC2)O1.O=C(O)C(F)(F)F (stereo not given),Percent Effect,"30.3 µM, […]",-34.45%
O=C([C@H]1C[C@@H]2CN(c3ncc(F)cn3)C[C@H]1O2)N1CCCC1,Percent Effect,"30.3 µM, […]",-1.674%
Cc1cc(Cc2ccc(F)cc2)cc(C2CCCNC2)n1 (stereo not given),Percent Effect,"30.3 µM, […]",51.54%
Cc1cc(Cc2ccccc2)cc(C2CCCNC2)n1 (stereo not given),Percent Effect,"30.3 µM, […]",2.708%
Cc1cc(Cc2ccccc2C)cc(C2CCCNC2)n1 (stereo not given),Percent Effect,"30.3 µM, […]",49.51%
Cc1cc(Cc2ccccc2F)cc(C2CCCNC2)n1 (stereo not given),Percent Effect,"30.3 µM, […]",18.5%
Cc1cc(Cc2cccc(C(F)(F)F)c2)cc(C2CCCNC2)n1 (stereo not given),Percent Effect,"30.3 µM, […]",99.88%
Cc1nc(C2CCCNC2)cc(N(C)CCc2ccccc2)n1 (stereo not given),Percent Effect,"30.3 µM, […]",33.93%
Cc1cccc(Cc2cc(C)nc(C3CCCNC3)c2)c1 (stereo not given),Percent Effect,"30.3 µM, […]",100.3%
Cc1cc(Nc2cnccn2)cc(C2CCCNC2)n1 (stereo not given),Percent Effect,"30.3 µM, […]",-9.252%
Cc1nc(NC2CCCCC2)cc(C2CCCNC2)n1.Cl (stereo not given),Percent Effect,"30.3 µM, […]",43.9%
CN1CC(=O)N(c2cnn(C)c2)CC12CCN(Cc1cccs1)C2.O=C(O)C(F)(F)F.O=C(O)C(F)(F)F (stereo not given),Percent Effect,"30 µM, 30.03 µM",-5.896%
Cc1nc(CN2C(=O)CCC23CCN(Cc2ccccn2)CC3)cs1.O=C(O)C(F)(F)F.O=C(O)C(F)(F)F,Percent Effect,"30.3 µM, […]",-6.926%
COCCN1C(=O)C[C@H]2[C@H]1CCN2Cc1ccc(OC)cc1.O=C(O)C(F)(F)F,Percent Effect,"30 µM, 30.03 µM",-19.5%
CC(C)CN1CCC(NC(=O)c2ccc(Cl)cc2Cl)CC1,Percent Effect,"30 µM, 30.03 µM",-12.53%
Cc1ncc(CNCCO)c2cc(C(=O)c3ccc(Br)cc3)oc12.Cl,Percent Effect,"30 µM, 30.03 µM",-4.371%
CCOCC1CN(CCc2ccccc2)Cc2c1cnn2C (stereo not given),Percent Effect,"30.3 µM, […]",62.26%
COCC1CN(CCc2ccc(OC)c(OC)c2)Cc2c1cnn2C (stereo not given),Percent Effect,"30.3 µM, […]",-2.73%
CCOCC1CN(CCOCc2ccccc2)Cc2c1cnn2C (stereo not given),Percent Effect,"30.3 µM, […]",-79.88%
O=C(O)C(F)(F)F.O=C1N(CC2CCCC2)CCC12CCN(c1ncc(F)cn1)CC2,Percent Effect,"30.3 µM, […]",-27.57%
Fc1ccccc1Sc1ccccc1CNC1=NCCN1.I,Percent Effect,"30 µM, 30.03 µM",6.107%
Cn1cccc1C(=O)N1C[C@@H]2C[C@@H](c3nc(C4CC4)cs3)O[C@@H]2C1.O=C(O)C(F)(F)F,Percent Effect,"30 µM, 30.03 µM",-16.96%
CC1CCCN(CCNC(=O)c2ccn(-c3ccccc3)n2)C1 (stereo not given),Percent Effect,"30 µM, 30.03 µM",26.82%
CC1CCCN(CCNC(=O)c2ccn(-c3cccc(F)c3)n2)C1 (stereo not given),Percent Effect,"30.3 µM, […]",1.994%
same,Percent Effect,"10 mM, 10 mM as filed; unlikely as a test dose",11.39%
COc1ccc(-n2ccc(C(=O)NCCN3CCCCCC3)n2)cc1,Percent Effect,"30.3 µM, […]",53.03%
same,Percent Effect,"10 mM, 10 mM as filed; unlikely as a test dose",-44.94%
COc1ccc(-n2ccc(C(=O)NCCN3CCCCC3)n2)cc1,Percent Effect,"30.3 µM, […]",-2.952%
same,Percent Effect,"10 mM, 10 mM as filed; unlikely as a test dose",-24.45%
COc1ccc(-n2ccc(C(=O)NCCN3CCC(C)CC3)n2)cc1,Percent Effect,"30.3 µM, […]",26.29%
same,Percent Effect,"10 mM, 10 mM as filed; unlikely as a test dose",24.76%
CC1CCCN(CCNC(=O)c2ccn(-c3ccc(F)cc3)n2)C1 (stereo not given),Percent Effect,"30.3 µM, […]",63.43%
same,Percent Effect,"10 mM, 10 mM as filed; unlikely as a test dose",1.661%
CCCn1[nH]cc/c1=N\C(=O)CN1CCc2cnc(C(C)C)nc2C1,Percent Effect,10 µM,-28.74%
CCc1ocnc1C(=O)N1CCOC(c2nc(C)n[nH]2)C1 (stereo not given),Percent Effect,10 µM,-27.2%
same,Percent Effect,"30.3 µM, […]",-13.47%
Cc1ccc(CN2Cc3nnn(C)c3C(COCc3ccccc3)C2)s1.O=C(O)C(F)(F)F (stereo not given),Percent Effect,"30.3 µM, […]",-18.47%
Cn1cc(-c2ncc3c(c2C(=O)O)CCN(CC2CC2)C3)cn1.O=C(O)C(F)(F)F.O=C(O)C(F)(F)F,Percent Effect,"30.3 µM, […]",-26.37%
COCCC1(CNC(=O)Nc2ccnc(C)c2)CCCC1,Percent Effect,"30 µM, 30.03 µM",5.014%
CN(C)c1ncc(I)c(C2CCCN2C)n1.Cl (stereo not given),Percent Effect,"30.3 µM, […]",-5.31%
CCc1cnc(CN(C)C2CCN(CCn3cc(C#N)cn3)C2)o1 (stereo not given),Percent Effect,"30.3 µM, […]",-0.7137%
Cl.Cn1nc(C2CCN(C(=O)Cc3ccsc3)CC2)c2cccnc21,Percent Effect,"30.3 µM, […]",16.05%
Cc1ccc(C)c(CS(=O)(=O)CC(=O)NC(C)c2ccc(F)cc2F)c1 (stereo not given),Percent Effect,"30.3 µM, […]",56.23%
Cc1ccc(C)c(CS(=O)(=O)CC(=O)Nc2ccc(F)cc2F)c1,Percent Effect,"30.3 µM, […]",17.81%
CCS(=O)(=O)CC(=O)NC(C)c1ccc(F)cc1F (stereo not given),Percent Effect,"30.3 µM, […]",-61.88%
CS(=O)(=O)NC1CCN(C(=O)c2cc3ccccc3s2)C1 (stereo not given),Percent Effect,"30.3 µM, […]",-42.34%
CCC[C@@H]1CN(C(=O)c2cnc3ccccc3c2)C[C@H]1NS(C)(=O)=O,Percent Effect,"30.3 µM, […]",-86.77%
CCC[C@@H]1CN(C(=O)c2cc3ccccc3s2)C[C@H]1NS(C)(=O)=O,Percent Effect,"30.3 µM, […]",55.32%
CNc1ncc2c(n1)CN(c1cccc(OC)c1)C2=O,Percent Effect,"30.3 µM, […]",5.042%
O=C(CN1C(=O)CCC1=O)NCCc1nc(C2CC2)cc(C(F)(F)F)n1,Percent Effect,"30 µM, 30.03 µM",-18.17%

# Reference: ChEMBL document CHEMBL3988442, “University of Dundee, Small-Polar-MMV Screening Library” (2021)
